Test [1] in a line: AP1 Signaling Pathway (AID 357; active = well fitted curve in either direction with a large enough effect, not every such curve was filed as active;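 also: ME-180 reporter cells stimulated with EGF at its EC50 level; % is scaled to controls: 0 for no effect and ±100 for the full control effect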). An outline of the steps:
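Modulation of EGF-driven AP-1 transcription was assessed with a beta-lactamase reporter in ME-180 cells. Compound and EC50 EGF were co-incubated 5 hours at 37 °C before 2.5-hour CCF4 loading at room temperature and dual-emission reading.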

Test [2] has as its target Cytochrome P450 1A2 (Homo sapiens) (UniProt P05177). The test can be described thus: p450-cyp1a2 (AID 410; calls by dose curve;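 also: -100% = full effect of reference inhibitor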). Put shortly:
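Luminescent readout of luciferin formed from Luciferin-ME by human CYP1A2; data normalized against complete inhibition by 57 uM furafylline. Enzyme 20nM, substrate 100uM at Km, 100mM KPO4 buffer, 60 min reaction at room temperature.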

Test [3] can be described thus: NFAT Signaling Pathway (AID 444; active = well fitted curve in either direction with a large enough effect, not every such curve was filed as active;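 also: carbachol stimulus at about its EC50 of 1 µM final; % is scaled to controls: 0 for no effect and ±100 for the full control effect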). Particulars: Jurkat NFAT-bla M1, carbachol, beta-lactamase ratio, 5 h; at 17.2 µM (top of the series) unless noted. An outline of the steps: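 Jurkat cells carrying an NFAT-driven β-lactamase reporter and co-transfected muscarinic M1 receptor were treated with compound plus carbachol (1 uM final, an EC50 level) for 5 h at 37 °C. CCF4 loading followed for 1 h at RT; 460/530 nm ratio gave %activity.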

Test [4] in a line: Stat Signaling Pathway (AID 446; active = well fitted curve in either direction with a large enough effect, not every such curve was filed as active;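 also: ME-180 cervical cancer cells given 40 pM IL-6 alongside compound; SIE-controlled beta-lactamase reporter measured as 460/530 nm FRET emission ratio; % is scaled to controls: 0 for no effect and ±100 for the full control effect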). Put shortly:
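Screening format detects activators and inhibitors alike: ME-180 SIE-bla cells stimulated at 40 pM IL-6 for 5 hrs with compound, then dual-emission beta-lactamase read at 405 nm excitation.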

Test [5] deals with Mitogen-activated protein kinase 10 (Mus musculus) (UniProt Q61831). The test can be described thus: JNK3 AlphaScreen Assay (AID 530; active = well fitted curve in either direction with a large enough effect, not every such curve was filed as active;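 also: kinase came from lysate of stimulated human HepG2 cells; signal reports phosphorylation of biotinylated GST-cJun 1-79 at Ser73 with 10 µM ATP; % is scaled to controls: 0 for no effect and ±100 for the full control effect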). Put shortly:
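Inhibitors reduce antibody binding to phosphorylated biotin-cJun, lowering AlphaScreen luminescence. Lysates from HepG2 cells pre-activated by IL-1beta plus TNF-alpha supplied JNK3; compounds were titrated.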
For orientation: Alpha assays give light when donor and acceptor beads are brought close together.

For test [6], the target named is 3',5'-cyclic-AMP phosphodiesterase 4B (Homo sapiens) (UniProt Q07343). The test can be described thus: qHTS Assay for Inhibitors of PDE-IV (AID 607; active = well fitted activation curve with a large enough effect in the main read-out, with a control signal flat, not every such curve was filed as active; also: % of control where 0% means no effect). Put shortly:
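The readout is membrane depolarisation from a cAMP-sensing CNG channel, detected with a potential dye at ex 535/em 590. Cells were HEK293-derived (endogenous PDE-IV) at 1000 cells/well, titrated up to 22.9 uM final.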
Background: qHTS replaces the single test concentration by a dilution series.

Test [7] in a line: qHTS Assay for Lipid Storage Modulators (AID 1519; calls by dose curve). Conditions: Drosophila S3 cells, BODIPY lipid droplet/cell ratio, laser cytometry, cells loaded with oleic acid; for activity change, negative = inhibition: at 25.7 µM (top of the series). Put shortly: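 Cells seeded at 5,000 per well were treated with compounds over a concentration series and loaded with oleic acid (400 uM, as added). Lipid droplet fluorescence (488 nm excitation, 500-530 nm channel) was read by laser-scanning cytometry and normalized to 20 uM Triacsin C.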

Test [8] addresses Luciferin 4-monooxygenase (Photinus pyralis) (UniProt P08659). Briefly: Biochemical firefly luciferase enzyme assay for NPC (AID 624030).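 Also: purified P. pyralis luciferase at 10 nM with luciferin and ATP substrate; 0% = DMSO and -100% = full luciferase inhibition by PTC124 control; nearly all actives have a fitted effect of over 70% in size.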 Put shortly: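 Counter-screen for direct inhibition of the luciferase enzyme by approved-drug library compounds, run at 10 nM enzyme in 50 mM Tris acetate (final). Luminescence was read within 5 min of enzyme-buffer addition and normalized to PTC124 versus DMSO (0%).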

A short description of test [9]: S16 Schwann cell viability assay (CellTiter-Glo assay) (AID 624031).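 Also: plate controls were DMSO-treated cells for no effect and cell-free wells for full effect; nearly all actives have a fitted effect of over 70% in size.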 An outline of the steps: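 Native S16 Schwann cells (rat), serum-containing medium, overnight attachment then 24 h drug exposure at 37 °C/5% CO2. CellTiter-Glo ATP signal; normalized to cell-free and vehicle wells.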
(ATP-based viability assays read luminescence as a measure of living cells.)

Test [10] can be described thus: qHTS profiling for inhibitors of Plasmodium falciparum proliferation (AID 504749).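 Also: 0% = DMSO vehicle and full inhibition = artemisinin control; nearly all actives have a fitted effect of over 60% in size.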 Particulars: P. falciparum in erythrocytes, SYBR Green DNA, 72 h, at 12.8 µM (top of the series). Put shortly:
(§1)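 Parasite proliferation within erythrocytes, 72 h exposure. Endpoint: SYBR Green I fluorescence after overnight lysis at room temperature. Controls: 0.29 uM artemisinin, DMSO.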

The test system of the next test is C2A. The description is as above. Conditions: P. falciparum in erythrocytes, SYBR Green DNA, 72 h; series mostly up to 12.8 µM. Put shortly:
as §1

In the next test the test system is CP191. The description is as above. Conditions: P. falciparum in erythrocytes, SYBR Green DNA, 72 h; series mostly up to 12.8 µM. An outline of the steps: as §1
In a further test the test system is CP256. Described as above. Conditions: P. falciparum in erythrocytes, SYBR Green DNA, 72 h; series mostly up to 12.8 µM. An outline of the steps:
as §1

In another test the test system is CP262. Described as above. Conditions: P. falciparum in erythrocytes, SYBR Green DNA, 72 h; series mostly up to 12.8 µM. Put shortly: as §1
Another test has as its system CP268. The description is as above. Particulars: P. falciparum in erythrocytes, SYBR Green DNA, 72 h; series mostly up to 12.8 µM. An outline of the steps: as §1
In another test the test system is JCK. The description is as above. Particulars: P. falciparum in erythrocytes, SYBR Green DNA, 72 h; series mostly up to 12.8 µM. An outline of the steps: as §1
The test system of another test is SC27B. The test is described as above. Conditions: P. falciparum in erythrocytes, SYBR Green DNA, 72 h; series mostly up to 12.8 µM. Put shortly: as §1
Test [11] deals with Ubiquitin carboxyl-terminal hydrolase 1 (Homo sapiens) (UniProt O94782). The test can be described thus: Inhibitors of USP1/UAF1: Pilot qHTS (AID 504865).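 Also: rhodamine fluorescence freed from ubiquitin-rhodamine substrate followed over time; top concentration of the series differs between compounds; % is scaled to controls: 0 for no effect and ±100 for the full control effect; nearly all actives have a fitted effect of over 35% in size.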 Put shortly:
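1nM USP1/UAF1 + cpd, 15 min RT; start w/ Ub-Rho 150nM final; kinetic FL 480/540 nm, 6 reads q60 s. Buffer 50mM HEPES pH 7.8, 0.5mM EDTA, 1mM TCEP, 0.01% Tween-20, 0.1 mg/ml BSA.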

In test [12] the target is Glucocorticoid receptor (Homo sapiens) (UniProt P04150). The test can be described thus: GR-GFP Redistribution (AID 450;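 active = compounds whose dose series gives a full or clear partial fitted curve of increased nuclear translocation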; also: potency is read from the fitted curve at half-maximal effect). Conditions: U2OS GR-GFP nuclear translocation, laser cytometry, 2 h.
Test [13] has the same target. Briefly: GR-EFC Redistribution (AID 451; calls by dose curve; also: potency is read from the fitted curve at half-maximal effect). Particulars: CHO-K1 GR-EFC translocation, beta-gal luminescence, 2 h. An outline of the steps:
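CHO-K1 cells stably expressing nuclear-localized β-gal enzyme acceptor and GR fused C-terminally to the enzyme donor fragment; ligand-driven nuclear translocation restores β-gal by complementation. Compounds titrated up to 46 uM final, 2 h at 37 °C; luminescence read.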

[14] abbreviates: measured here: cell count channel max response.
Where [15] appears, read: measured here: lipid channel max response.

Results filed as inconclusive are left out. Activity calls are given as the source filed them. Unless noted, calls follow the shape of the dose curve; as a rule, active = well fitted curve in the direction sought with a large enough effect; inconclusive = small, poorly fitted or top-dose-only effect, or another doubt; inactive = no such curve, though single readings can be large; an effect the other way counts as inactive or inconclusive.

Sequence of Luciferin 4-monooxygenase (Photinus pyralis) (P08659 whole entry, looked up): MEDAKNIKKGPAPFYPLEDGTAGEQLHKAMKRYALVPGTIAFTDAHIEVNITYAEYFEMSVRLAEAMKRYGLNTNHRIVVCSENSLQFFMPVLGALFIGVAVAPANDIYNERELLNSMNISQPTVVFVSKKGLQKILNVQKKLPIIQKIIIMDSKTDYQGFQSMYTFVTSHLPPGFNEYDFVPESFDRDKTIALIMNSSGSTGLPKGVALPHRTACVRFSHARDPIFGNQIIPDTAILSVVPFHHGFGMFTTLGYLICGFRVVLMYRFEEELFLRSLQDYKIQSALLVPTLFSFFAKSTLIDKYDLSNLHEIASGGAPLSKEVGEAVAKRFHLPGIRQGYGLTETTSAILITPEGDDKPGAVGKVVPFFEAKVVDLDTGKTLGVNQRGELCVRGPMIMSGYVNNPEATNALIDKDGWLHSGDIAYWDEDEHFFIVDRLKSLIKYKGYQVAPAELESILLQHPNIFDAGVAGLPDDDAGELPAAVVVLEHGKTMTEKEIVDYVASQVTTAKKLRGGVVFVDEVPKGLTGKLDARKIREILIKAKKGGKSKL
Sequence of Ubiquitin carboxyl-terminal hydrolase 1 (Homo sapiens) (O94782 whole entry, looked up): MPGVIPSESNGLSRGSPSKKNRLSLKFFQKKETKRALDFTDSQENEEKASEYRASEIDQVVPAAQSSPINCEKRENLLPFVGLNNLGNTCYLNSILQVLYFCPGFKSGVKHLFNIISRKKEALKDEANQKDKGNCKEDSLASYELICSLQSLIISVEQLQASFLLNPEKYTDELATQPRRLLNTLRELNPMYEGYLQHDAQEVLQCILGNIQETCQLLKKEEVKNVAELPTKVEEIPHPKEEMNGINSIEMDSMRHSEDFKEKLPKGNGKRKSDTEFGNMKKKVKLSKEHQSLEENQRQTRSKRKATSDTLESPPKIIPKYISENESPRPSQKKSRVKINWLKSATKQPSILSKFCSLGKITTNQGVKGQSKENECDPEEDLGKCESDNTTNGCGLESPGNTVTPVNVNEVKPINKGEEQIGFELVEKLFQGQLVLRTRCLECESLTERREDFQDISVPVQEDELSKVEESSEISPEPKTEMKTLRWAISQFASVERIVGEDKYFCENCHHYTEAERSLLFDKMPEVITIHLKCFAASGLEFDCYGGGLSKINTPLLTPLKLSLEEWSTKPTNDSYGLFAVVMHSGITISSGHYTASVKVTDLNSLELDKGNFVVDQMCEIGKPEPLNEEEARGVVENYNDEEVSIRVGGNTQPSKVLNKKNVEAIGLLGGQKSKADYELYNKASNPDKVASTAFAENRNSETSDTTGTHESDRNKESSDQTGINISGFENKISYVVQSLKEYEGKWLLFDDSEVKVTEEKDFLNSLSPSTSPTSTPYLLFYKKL
Sequence of Cytochrome P450 1A2 (Homo sapiens) (P05177 whole entry, looked up): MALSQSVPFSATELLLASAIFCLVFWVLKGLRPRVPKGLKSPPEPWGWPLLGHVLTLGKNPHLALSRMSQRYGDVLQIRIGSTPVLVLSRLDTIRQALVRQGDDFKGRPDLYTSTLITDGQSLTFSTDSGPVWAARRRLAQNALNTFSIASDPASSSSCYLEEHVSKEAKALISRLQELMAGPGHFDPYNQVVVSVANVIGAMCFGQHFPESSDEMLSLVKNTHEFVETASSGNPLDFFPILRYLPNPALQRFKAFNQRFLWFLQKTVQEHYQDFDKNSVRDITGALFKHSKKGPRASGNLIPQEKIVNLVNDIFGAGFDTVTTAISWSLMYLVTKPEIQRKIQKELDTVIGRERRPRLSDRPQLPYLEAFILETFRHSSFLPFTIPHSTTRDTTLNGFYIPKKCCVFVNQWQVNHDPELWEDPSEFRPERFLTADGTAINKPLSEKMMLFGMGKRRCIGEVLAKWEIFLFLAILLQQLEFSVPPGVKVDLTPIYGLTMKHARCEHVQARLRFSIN
Sequence of 3',5'-cyclic-AMP phosphodiesterase 4B (Homo sapiens) (Q07343 whole entry, looked up): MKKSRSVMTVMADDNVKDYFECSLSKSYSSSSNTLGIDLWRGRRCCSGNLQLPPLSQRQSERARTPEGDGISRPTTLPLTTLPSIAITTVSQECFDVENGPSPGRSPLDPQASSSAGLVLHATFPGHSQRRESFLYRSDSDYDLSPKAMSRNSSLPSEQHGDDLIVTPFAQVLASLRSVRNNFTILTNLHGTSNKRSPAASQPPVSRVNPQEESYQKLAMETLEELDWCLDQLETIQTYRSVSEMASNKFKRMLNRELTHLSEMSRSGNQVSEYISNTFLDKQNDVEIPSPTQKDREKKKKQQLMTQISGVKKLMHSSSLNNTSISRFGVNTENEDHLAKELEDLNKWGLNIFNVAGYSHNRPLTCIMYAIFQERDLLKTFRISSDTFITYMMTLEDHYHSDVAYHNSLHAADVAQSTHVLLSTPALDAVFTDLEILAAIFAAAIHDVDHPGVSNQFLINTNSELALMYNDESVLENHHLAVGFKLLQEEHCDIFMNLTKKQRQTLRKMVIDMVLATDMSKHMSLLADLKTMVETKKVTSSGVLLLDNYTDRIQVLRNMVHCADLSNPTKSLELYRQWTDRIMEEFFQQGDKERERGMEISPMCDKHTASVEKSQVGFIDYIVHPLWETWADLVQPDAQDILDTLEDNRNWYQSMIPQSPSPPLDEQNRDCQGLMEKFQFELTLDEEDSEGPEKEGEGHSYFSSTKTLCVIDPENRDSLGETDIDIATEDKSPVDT
Sequence of Glucocorticoid receptor (Homo sapiens) (P04150 whole entry, looked up): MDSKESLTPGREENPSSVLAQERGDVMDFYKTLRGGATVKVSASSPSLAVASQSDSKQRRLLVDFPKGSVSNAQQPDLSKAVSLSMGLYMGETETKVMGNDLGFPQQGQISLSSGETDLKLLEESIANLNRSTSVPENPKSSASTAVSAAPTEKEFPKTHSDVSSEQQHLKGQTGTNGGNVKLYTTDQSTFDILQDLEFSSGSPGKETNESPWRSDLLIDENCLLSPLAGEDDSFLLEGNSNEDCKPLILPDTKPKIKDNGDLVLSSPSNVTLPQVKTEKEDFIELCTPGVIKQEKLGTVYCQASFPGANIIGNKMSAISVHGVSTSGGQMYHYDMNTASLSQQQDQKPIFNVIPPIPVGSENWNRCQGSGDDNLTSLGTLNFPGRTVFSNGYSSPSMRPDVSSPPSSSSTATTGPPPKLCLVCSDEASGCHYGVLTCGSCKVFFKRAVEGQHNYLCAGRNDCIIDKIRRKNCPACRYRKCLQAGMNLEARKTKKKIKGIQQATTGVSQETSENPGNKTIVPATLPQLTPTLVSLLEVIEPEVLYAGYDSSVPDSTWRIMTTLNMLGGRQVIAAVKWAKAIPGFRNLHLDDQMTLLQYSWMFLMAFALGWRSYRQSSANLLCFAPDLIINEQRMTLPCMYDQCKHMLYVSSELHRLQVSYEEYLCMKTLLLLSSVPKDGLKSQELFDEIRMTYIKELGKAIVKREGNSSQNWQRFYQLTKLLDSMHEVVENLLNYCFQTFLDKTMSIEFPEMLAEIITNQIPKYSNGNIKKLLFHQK

On to `O=C(O)[C@@H](O)[C@@H](O)[C@@H](O)[C@@H](O)C(=O)O` (tested in a mixture with another compound), for which the call in test [1], in test [4] and in test [6] was inactive. For the same compound, the Potency result in test [2], in test [5] and in test [8] was “inactive” in each case. In addition, the activity change, negative = inhibition is -16.6% (inactive) in test [3] and -0.616% (inactive) in test [7]. Further, the max response in test [7] (setting [14]) is -10.9%; in test [7] (setting [15]), -7.78%.

Regarding `CCCC[C@H](CC)CN1CN(C[C@@H](CC)CCCC)CC(C)(N)C1`, the call in test [1], in test [4], in test [6] and in test [9] was inactive. The Potency result (in test [2]; in test [5]; in [8]; in the test on C2A; in the test on CP191; in the test with CP256) was “inactive” throughout. Also, the Potency entry in the test with CP262, with CP268, in the test on JCK and with SC27B was “inactive” throughout. For the same compound, the activity change, negative = inhibition is -26.2% (inactive) in [3] and -1.27% (inactive) in [7]. For the same compound, the max response was 0.881% in test [7] (setting [14]) and -2.09% in test [7] (setting [15]). The activity, negative = inhibition was -5.01% (inactive) in [10] (parasite line A) and 14.7% (inactive) in [10] (parasite line B).

`CC(=O)[C@H]1CC[C@@H]2[C@H]3CC=C4C[C@@H](O)CC[C@]4(C)[C@H]3CC[C@]12C`: the outcome in test [1], in [4] and in [6] was inactive. The Potency result in test [2], in test [5] and in test [11] was “inactive” throughout. The activity change, negative = inhibition was 3.47% (inactive) in [3] and -2.95% (inactive) in test [7]. The max response was -11.5% in test [7] (setting [14]) and -15.2% in test [7] (setting [15]).

Consider `NC[C@@H]1O[C@H](O[C@@H]2[C@H](O[C@@H]3O[C@H](CO)[C@@H](COC[C@H]4O[C@@H](CN)[C@@H](O)[C@@H](O)[C@@H]4N)[C@@H]3O)[C@@H](O)[C@@H](N)C[C@H]2N)[C@@H](N)[C@H](O)[C@@H]1O`, for which the compound was called inactive in [1] and in [6]. The Potency result in test [2], in test [5] and in test [11] was “inactive” in each case. In addition, the activity change, negative = inhibition in [3] is -1.32% (inactive); in test [7], -1.17% (inactive). In addition, the Potency in test [12] and in test [13] was > 20.6 µM (inactive) each time. The max response in [7] (setting [14]) was found to be 1.11%; in test [7] (setting [15]) it was 2.23%.

`COc1c(O[C@H]2O[C@@H](CO)[C@@H](O)[C@@H](O)[C@@H]2O)cc2c(c1OC)-c1ccc(SC)c(=O)cc1[C@H](NC(C)=O)CC2`: the result in test [1], in [6] and in [9] was inactive. The Potency entry (in [2]; in [5]; in test [11]; in test [8]; in the test with C2A; in the test with CP191) was “inactive” each time. Also, the Potency result in the test with CP256, in the test on CP262, with CP268, in the test with JCK and in the test on SC27B was “inactive” throughout. In addition, the results for the activity change, negative = inhibition in [3] and in test [7] were 5.96% (inactive) and -1.68% (inactive), respectively. The max response in test [7] (setting [14]) is 3.12%; in [7] (setting [15]), 2.91%. In addition, the activity, negative = inhibition in [10] (parasite line A) is 5.35% (inactive); in [10] (parasite line B), 4.25% (inactive).

The record behind these values is PubChem BioAssay (NCATS).
